# Assay results as given in PubChem BioAssay (NCI).
# Where “and” joins values, the source holds several entries; their conditions need not be identical. Equal entries are not always repeated. The panel holds about 79,000 compounds, 15% with a hit somewhere; the sample as a whole holds those more often. A number with no mark means an inactive call. Calls of active or inactive are those of the source. No stated cut-off is given here; in the data, active means growth inhibition above about 70%; inactive means the rest.
# Key:
# [1] = NCI Yeast Anticancer Drug Screen. Data for the rad50 strain (AID 155);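 further: 0% = growth of vehicle-only cultures of the same strain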; conditions: S. cerevisiae rad50 strain growth inhibition, stronger effect = higher value; at 50.0 µM unless noted
# Outline: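 Yeast carrying a defined DNA repair defect were exposed to test compounds, and growth was compared with vehicle-treated controls to give percent inhibition.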
# [2] = NCI Yeast Anticancer Drug Screen. Data for the mec2-1 strain (AID 157); conditions: S. cerevisiae mec2-1 strain, stronger effect = higher value; at 50.0 µM unless noted
# Outline: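 Test agents were screened against the mec2-1 yeast strain, with defined DNA repair or cell cycle alteration. Growth was scored as inhibition against vehicle-only controls.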
# [3] = NCI Yeast Anticancer Drug Screen. Data for the sgs1 mgt1 strain (AID 161);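 further: 0% = growth of cultures given vehicle only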; conditions: S. cerevisiae sgs1 mgt1 strain, stronger effect = higher value; at 50.0 µM unless noted
# Outline: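 Mutant yeast exposed to compound; growth scored against vehicle-only wells.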
# [4] = NCI Yeast Anticancer Drug Screen. Data for the bub3 strain (AID 167); conditions: S. cerevisiae bub3 mutant strain, stronger effect = higher value; at 50.0 µM unless noted
# Outline: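 Compounds were applied to a genetically altered yeast strain carrying a cell-cycle control defect. Growth inhibition was scored against vehicle-treated controls.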
# [5] = NCI Yeast Anticancer Drug Screen. Data for the mlh1 rad18 strain (AID 175); conditions: S. cerevisiae mlh1 rad18 strain growth inhibition, stronger effect = higher value; at 50.0 µM unless noted
# Outline: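 In this whole-cell yeast screen, a strain with altered DNA damage repair is challenged with compound, and its growth is measured against matched vehicle-treated controls.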
# [6] = NCI Yeast Anticancer Drug Screen. Data for the cln2 rad14 strain (AID 165);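 further: 0% = growth equal to vehicle treated cultures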; conditions: S. cerevisiae cln2 rad14 strain, stronger effect = higher value; at 50.0 µM unless noted
# Outline: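 Growth of compound-exposed yeast (cln2 rad14 genotype) measured and expressed as inhibition relative to vehicle.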
SMILES,growth inhibition [1] [%],growth inhibition [2],growth inhibition [3],growth inhibition [4],growth inhibition [5],growth inhibition [6]
COc1cc(C(=O)N2CCOC23CCN(Cc2ccccc2)CC3)cc(OC)c1OC,-1.5,-30.6%,-7.8%,-6.9%,2.7%,–
CN(C=O)c1c(F)cc(N=Nc2ccccc2)cc1F,2.8,1.15%,6.65%,2.25%,9.7%,–
COc1ccc(/C=C/c2ccc(OC)cc2)cc1,13.3,-8.1%,0.6%,8.7%,5.8%,–
CC(C)(C)NCCS,-17.1,-34.9%,-32.4%,-19.9%,-12.8%,–
Cc1c2n(c(=O)[nH]c1=O)C1OC(CO)C(O2)C1N=[N+]=[N-] (stereo not given),-11.1,-17.6%,-27.2%,-9.65%,-34.6%,–
COC(=O)C1=CO[C@@H](OC2OC(CO)C(O)C(O)C2O)[C@H]2[C@@H]1C=C[C@@]21C=C([C@H](C)OC(=O)/C=C/c2ccc(OC3OC(CO)C(O)C(O)C3O)cc2)C(=O)O1 (stereo not given in full),-18.4,-18.6%,-20.1%,2.65%,-20.1%,–
O=C(Nc1ccccc1)c1cc(S(=O)(=O)Nc2n[nH]c(=O)[nH]2)c(SSc2cc(Cl)c(C(=O)Nc3ccccc3)cc2S(=O)(=O)Nc2n[nH]c(=O)[nH]2)cc1Cl,18.8,22.7%,-8.5%,-2.25%,25.4%,–
COC(=O)[C@@H]1Cc2cc(O)c(O)cc2C2(CCN(C)CC2)O1,-21.5,-22.8%,-17.6%,-10.7%,-29.1%,–
CCN(CC)CCOC(=O)Cc1cccc2c(=O)cc(-c3ccccc3)oc12,-1.65,-11.7%,-3.65%,14.8%,-53%,–
Cc1cc(C(=O)c2ccccc2)on1,4.05,-22.6%,-11.9%,7.7%,4.55%,–
O=C(c1ccccc1)C(C(Nc1ccccc1)c1ccccc1)N1CCOCC1 (stereo not given),6.65,-5%,-16%,27.4%,22.6%,–
Cc1cccc(C(=O)OCC2CCCO2)c1 (stereo not given),-0.2,11.7%,8.15%,8.8%,-3.4%,–
CC1(C)CSCC(C)(C)C(=N/N)/C1=N\N,6.95,22.7%,-8.35%,-33%,-41.3%,–
CCS(=O)(=O)c1ccc(NC(=O)OC2CCC3(C)C(=CCC4C3CCC3(C)C(C(C)CCCC(C)C)CCC43)C2)cc1 (stereo not given),21.5,6.15%,10.2%,-3.25%,3.65%,–
NC(CCO)P(=O)(O)O (stereo not given),13.3,-6.05%,-20.2%,2.05%,-4.6%,–
Cc1ccc(C)c(NC(=O)Nc2ccccc2)c1,3.3,4.25%,-7.2%,0.35%,1%,–
O=C(O)CNC(=S)SCC(=O)O,-2.4,-6.55%,-23.1%,5.2%,-19.6%,–
CCO/C(C)=N\OC(=O)C(F)(F)F,-0.1,-15.3%,6.55%,1.35%,-8.4%,–
CCOC(=O)c1ccc(N(CCO)CCO)cc1,3.45,12.4%,5.45%,32.5%,13.7%,–
CCCCCCCCOC(=O)NC1c2ccccc2Oc2c(C)cccc21 (stereo not given),1.7,5.9%,9.45%,-3.05%,12.9%,–
Nc1ccc2c(C(F)(F)F)cc(=O)oc2c1,14.2,-2.2%,8.2%,8.55%,8.8%,–

SMILES,growth inhibition [1] [%],growth inhibition [2],growth inhibition [3],growth inhibition [4],growth inhibition [5],growth inhibition [6]
CC(=O)Nc1nnn(C)n1,-4.65,-5.55%,0.8%,9.1%,-3.45%,–
O=S(=O)(O)c1cc(O)c(S(=O)(=O)O)cc1O,-12.2,13.9%,1.7%,1.4%,-8.6%,–
CC(C)=CC(=O)O,–,-3.3%,-9.3%,2.1%,7.9%,20.3%
Cc1ccc(S(=O)(=O)N2C(=O)CCC2C(=O)O)cc1 (stereo not given),–,-5.65%,10.6%,2.2%,2.7%,-17.1%
c1ccc(-n2ncn[n+]2-c2ccccc2)cc1,–,4.4%,-0.3%,32.8%,5.15%,28.4%
O=C1OC(c2ccccc2)=N/C1=C/C=C/c1ccco1,–,-5.45%,-6%,-1.6%,-40.3%,-9.75%
COc1cc2c3c([nH]c2c(OC)c1OC)CCN(Cc1ccccc1)C3,–,-15.1%,-10.2%,-0.7%,10.8%,6.1%
OC1C(SCc2ccccc2)OCC2OC3(CCCCC3)OC21 (stereo not given),–,-5.7%,-9%,1.75%,9.45%,-5.9%
ONC(CC(O)(NO)NO)c1ccccc1 (stereo not given),–,-32%,-20.6%,-28.1%,-25.9%,12.6%
COc1ccc2nc3cc(Cl)ccc3c(Nc3ccccc3-c3ccccc3Nc3c4ccc(Cl)cc4nc4ccc(OC)cc34)c2c1,–,-8.75%,-18.1%,2.1%,-27.8%,17.5%
C[C@@]1([N+](=O)[O-])CC2CCC1C2 (stereo not given in full),–,-12.5%,-16.4%,2.55%,-9.55%,-6.45%
CCC[n+]1nc2ccccc2c(=Nc2ccccc2[N+](=O)[O-])[n-]1,–,8.75%,2.75%,12.3%,2.45%,7.8%
OC1(C2(O)CCCC2)CCCC1,–,8.4%,22%,18%,12.8%,6.75%
NNC(=O)Cc1cccnc1,–,-0.75%,-26.1%,-33%,9.55%,-8%
CC(C)=CC(=O)CNC(N)=S,–,17.9%,16.4%,0.25%,23.9%,10.7%
CCOC(=O)[C@]12C3C=CC(C3)C1C(=O)C1OC12 (stereo not given in full),–,-26.8%,-19.3%,-26.6%,-45.1%,-0.5%
COc1ccc(OC)c(NC(=O)CCCC(=O)C(C#N)c2ccc(CC#N)cc2)c1 (stereo not given),–,-17.6%,-34.5%,3.1%,-25.6%,-40.8%
ClC1c2cccc3cccc(c23)C1Cl (stereo not given),–,8.75%,-0.6%,7.5%,10.7%,4.45%
O=C(OCc1ccccc1)C1CCN1C(c1ccccc1)c1ccccc1 (stereo not given),–,13.5%,5.5%,11.2%,-7.8%,-25.6%
CCCCCCCCCCCC[N+](C)(C)C(C)Cc1ccccc1 (stereo not given),–,99.5% (active),89.8% (active),99.2% (active),99.3% (active),99.4% (active)
CCCCCCCCCCCCSCCSCCCCCCCCCCCC,–,15.4%,4.9%,-29.4%,1.3%,-26.8%

SMILES,growth inhibition [1] [%],growth inhibition [2],growth inhibition [3],growth inhibition [4],growth inhibition [5],growth inhibition [6]
Cc1cccc(NC(=O)Nc2ccccc2Cl)n1,–,-3.6%,24.4%,13.2%,16.6%,25.7%
Cc1cc(Nc2nnc(-c3cccnc3Oc3ccccc3)s2)ccc1Br,–,-6.85%,-11.6%,0.5%,-5.35%,16.7%
CC(C)CC1N=C(NN=C(CCl)CCl)OP1(=O)NCCCCCCNP1(=O)OC(NN=C(CCl)CCl)=NC1CC(C)C (stereo not given),–,5.05%,2.95%,24.8%,37.6%,4.75%
CCOC(=O)C(Cc1ccccc1)NC(=O)c1ccc(N=NN(C)C)cc1 (stereo not given),–,-31.7%,-37.2%,6.65%,-29.6%,-8.15%
CCC(=O)C(C)=O,–,3.9%,13.1%,0.15%,11.7%,-4%
CC(C)CCOC(=O)C(O)c1ccccc1 (stereo not given),–,2.8%,0.4%,-25.7%,8.45%,-22.2%
C/C(CC1=CCCCC1)=N\NC(N)=O,–,-17.9%,-20.9%,-4.65%,-12.7%,-27.9%
CC(=O)Oc1cc(OC(C)=O)c2c(OC(C)=O)c3c(OC(C)=O)cc(C)cc3cc2c1,–,19.8%,39.5%,9.3%,20.1%,31.6%
CCCCCCCC[Si](c1ccccc1)(c1ccccc1)c1ccccc1,–,22%,3.85%,-2.2%,10.4%,-9.8%
COCC(C)OC(=O)COc1ccccc1 (stereo not given),–,-21.6%,-10.4%,-4.35%,-6.65%,-46.5%
CCOC(=O)C1=C(O)c2ccccc2C(=O)C1=O,–,3.8%,21.6%,13.2%,8.95%,11.3%
CC1(C)SC(c2ccccc2)SC(c2ccccc2)S1 (stereo not given),–,1.4%,-3.3%,-0.8%,17.4%,3.25%
CC(Oc1c(Cl)cc(Cl)cc1Cl)C(=O)O (stereo not given),–,-51.8%,-8.6%,-34.9%,-15.8%,12.8%
COc1cc(CC(=O)C(=O)O)ccc1O,–,-2.95%,4.35%,2.2%,-1.95%,-14.7%
C=CCCCC1CCCNC1=S (stereo not given),–,6.1%,20.4%,28.9%,20.9%,12.6%
C=C1C(=O)O[C@@H]2C[C@@]3(C)[C@H](O)CCC(=C)[C@@H]3C[C@H]12,–,25.1%,3.95%,19.6%,5.5%,17.1%
O=C(Nc1ccc(Br)cc1)C(Br)C(Br)c1ccccc1 (stereo not given),–,97.7% (active),98.6% (active),97.8% (active),97.9% (active),96.7% (active)
CN1CCN(C(=S)N(C)C(=O)c2ccco2)CC1,–,-36.9%,-48.9%,-44.4%,-40.1%,-8.85%
O=C(O)c1ccccc1C(=O)Nc1ccc(S(=O)(=O)Nc2nccs2)cc1,–,-15.9% and 9.8%,-17.1% and 19.8%,-2.35% and -4.15%,-18.5% and 25.6%,-4.7% and -20%
Cc1cc(C)c(CC(=O)c2ccccc2)c(C)c1,–,-9.5%,-1.9%,0.95%,-5%,-32%
Nc1nnc2nc(C3(c4nc5nnc(N)n5[nH]c4=O)CCCC3=O)c(=O)[nH]n12,–,-10.8%,-8.7%,4.6%,16.2%,3.45%
